Data published in PubChem BioAssay (NCI).
The panel holds about 83,000 compounds, 20% with a hit somewhere; the sample as a whole holds those more often.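 Each cell line was grown in a 96-well plate and treated with one concentration of compound for 48 hours. Values below 10 were considered active.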 A number with no mark means an inactive call. Active and inactive are the calls of the source.

How the values were obtained:
Experiment in all cases: NCI-60 one-dose screen, 48 h (100 = growth as untreated, 0 = no growth, -100 = all killed)
Settings in all cases: 10 µM unless noted
NCI-H23 lung = tested on: NCI-H23 lung
NCI-H226 lung = tested on: NCI-H226 lung
NCI-H322M lung = tested on: NCI-H322M lung
HOP-62 NSCLC = tested on: HOP-62 NSCLC
NCI-H460 lung = tested on: NCI-H460 lung
HOP-92 NSCLC = tested on: HOP-92 NSCLC
NCI-H522 lung = tested on: NCI-H522 lung
786-0 renal = tested on: 786-0 renal
COLO 205 colon = tested on: COLO 205 colon
A549/ATCC NSCLC = tested on: A549/ATCC NSCLC

Row | SMILES | growth (NCI-H23 lung) | growth (NCI-H226 lung) | growth (NCI-H322M lung) | growth (HOP-62 NSCLC) | growth (NCI-H460 lung) | growth (HOP-92 NSCLC) | growth (NCI-H522 lung) | growth (786-0 renal) | growth (COLO 205 colon) | growth (A549/ATCC NSCLC)
1 | O=C(c1ccccc1)c1cc2ccccc2oc1=O | 94.5% | 86.3% | 97.7% | 88.6% | 117% | 51.3% | 95% | 102% | 119% | –
2 | CC/C(=C(/CC)c1ccc(O)cc1)c1ccc(O)cc1 | 75.8% | 82.7% | 77.6% | 70.8% | 85.6% | 58.1% | 61% | 80% | 97.6% | –
3 | Nc1ccc(-c2ccc(N)c(S(=O)(=O)O)c2)cc1S(=O)(=O)O | 112% | 119% | 116% | 101% | 117% | 74.4% | 125% | 106% | 114% | –
4 | C=C(C(N)=O)C(N)C(=O)O (stereo not drawn) | 110% | 112% | 100% | 110% | 108% | – | 100% | 92.8% | – | 107%
5 | OCCOSCCO | 107% | 102% | 119% | 104% | 111% | 124% | 96.1% | 100% | 119% | –
6 | O=C(Nc1cccc(C(F)(F)F)c1)Oc1ccc(Cl)c2cccnc12 | 8.91% (active) | 86.3% | 101% | 76.8% | 10.4% | – | -77.1% (active) | 88% | 89.6% | -1.52% (active)
7 | Clc1ccc(-n2ncc3c(NCCCN4CCOCC4)ncnc32)cc1 | 87.6% | 91.8% | 89.8% | 87.7% | 102% | 71.3% | 94.7% | 107% | 87.4% | –
8 | O=C1C=CC(=O)N1c1ccccc1 | 98.2% | 87.7% | 110% | 92% | 110% | – | -51.8% (active) | 94.5% | – | 102%
9 | CC(=O)C1Cc2ccccc2C1=O (stereo not drawn) | 95.4% | 103% | 89.5% | 90.5% | 111% | 105% | 122% | 103% | 121% | –
10 | CCC(=O)c1cc([N+](=O)[O-])c(Br)s1 | 93.4% | 99.1% | 101% | 101% | 108% | 89.1% | – | 109% | 11.5% | –
11 | S=c1[nH]c2cc(Cl)ccc2s1 | 105% | 91.4% | 94.4% | 98.1% | 118% | 68.4% | – | 107% | 92.9% | –
12 | Cc1cc(C(N)=O)cc(C)c1C(=O)OCCCl | 104% | 105% | 97.2% | 93.9% | 101% | 90.1% | 101% | 100% | 111% | –
13 | CC1=CC(=NC(=O)CBr)C=C/C1=N\S(=O)(=O)c1ccccc1 | 80.2% | 68.3% | 107% | 75.1% | 98.4% | 52.9% | -80.4% (active) | 53.6% | 59.5% | –
14 | Nc1cccc2cccc([N+](=O)[O-])c12 | 101% | 94.8% | 114% | 97.8% | 112% | – | 104% | 100% | 94.1% | 106%
15 | O=S(=O)(O)c1cnccn1 | 97.6% | 104% | 101% | 71.6% | 123% | 94.2% | 96% | 97.8% | 107% | –
16 | O=C(c1ccccc1)C(Br)C(Br)c1ccccc1 (stereo not drawn) | 104% | 109% | 121% | 103% | 103% | 46% | – | – | 6.72% (active) | –
17 | CCCCC(C=O)(C=C=C(C)C)CC (stereo not drawn) | 112% | 103% | 101% | 120% | 105% | 86.4% | 95.5% | 99.1% | 110% | –

Row | SMILES | growth (NCI-H23 lung) | growth (NCI-H226 lung) | growth (NCI-H322M lung) | growth (HOP-62 NSCLC) | growth (NCI-H460 lung) | growth (HOP-92 NSCLC) | growth (NCI-H522 lung) | growth (786-0 renal) | growth (COLO 205 colon) | growth (A549/ATCC NSCLC)
18 | CC(C)=C1C=C2CC[C@@H]3[C@](C)(CCC[C@@]3(C)C(=O)O)[C@H]2CC1 | 101% | 103% | 94.8% | 93.6% | 106% | 97.2% | 96.2% | 95.9% | 107% | –
19 | S=C(S)OCN1CCOCC1 | 93.8% | 97% | 98% | 108% | 90.3% | 86.4% | 1.59% (active) | 108% | 20.7% | –
20 | c1ccc(C2NCCNC2c2ccccc2)cc1 (stereo not drawn) | 103% | 99.5% | 100% | 98.7% | 109% | 93.6% | – | 107% | 103% | 98.1%
21 | CN(C)c1ccc(C(=C2C=CC(=[N+](C)C)C=C2)c2ccc(N(C)C)cc2)cc1 | -19.9% (active) | -73.1% (active) | -42.2% (active) | -75.5% (active) | -39% (active) | -70.1% (active) | -44.9% (active) | -96.2% (active) | -84.3% (active) | –
22 | C(=N\Nc1ccc2ccccc2n1)/c1ccccn1 | 32.4% | 10.9% | -5.75% (active) | 6.17% (active) | 3.31% (active) | 42.2% | 20.2% | 22.1% | 20% | –
23 | CCCCN(CCCC)CCCCCCCCCCO | 97% | 105% | 95.1% | 104% | 110% | 129% | 75.9% | 92.1% | 106% | –
24 | CC(O)C(O)C(O)C(O)C(O)C(=O)NNc1ccccc1 (stereo not drawn) | 96.1% | 94.3% | 76.1% | 72.4% | 100% | 95.2% | 66.8% | 103% | 94.2% | –
25 | Cc1cc(C)c(C#N)c(Sc2nc(C)c([N+](=O)[O-])c(C)c2C#N)n1 | 60.2% | 111% | 83.6% | 72.8% | 89.9% | -1.8% (active) | – | 103% | 37.8% | 77%
26 | CCCCCC[C@@H](O)C/C=C\CCCCCCCC(=O)OCCOC | 101% | 101% | 104% | 88.9% | 107% | 79.2% | – | – | 115% | 94.3%
27 | Oc1ccc(Nc2ccc3ccccc3c2)cc1 | 69% | 89.2% | 33.9% | 57.4% | 59.4% | 55.9% | – | 46.7% | 96.1% | –
28 | Cc1c(O)ccc(SC#N)c1C | 98% | 109% | 117% | 100% | 99.5% | 92.2% | – | – | 96.9% | 108%
29 | C/C=C/c1cc2c(c(=O)o1)C(=O)[C@@H](O)[C@H](C)O2 | 77.9% | 79.6% | 94.6% | 101% | 81.6% | – | -69% (active) | 78.4% | 35.6% | 97.2%
30 | O=C1C=CC(=O)c2c(O)c(CO)c(CO)c(O)c21 | 89.2% | 110% | 119% | 109% | 102% | – | 56.6% | 93.7% | 12% | 99.5%
31 | Cc1ccc(NC2=CC(=O)C(=O)c3ccccc32)cc1 | -31.2% (active) | -67.9% (active) | -12.5% (active) | -86.2% (active) | 5.26% (active) | – | 18.8% | 34.8% | -68.5% (active) | -36.5% (active)
32 | COc1cc2c(c(OC)c1OC)-c1ccc(NCc3ccccc3)c(=O)cc1[C@@H](NC(C)=O)CC2 | 25.9% | -12.4% (active) | 50.1% | 26.9% | 4.14% (active) | – | -10.3% (active) | 21.9% | -82.4% (active) | 14.5%
33 | Nc1cc(-c2ccccc2)ccc1O | 101% | 112% | 87.2% | 122% | 102% | – | 96.3% | 97.8% | 110% | 65.7%
